Legend:
Assay in all cases: PBM binding z-score (relative to random genomic background probes); higher = stronger binding; sequences stand for … in GC…GCGATTGACAGCGTAGAATGAAGG
[1] = system: RARb homodimer (NR concentration 270 nM)
Summary of the method: (§1)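 Ligand-free nuclear receptor dimers were applied to custom Agilent 4×180K protein-binding microarrays whose double-stranded probes carried direct-repeat seeds, single-nucleotide variants, half-site ablations and random human genomic background sequences in 34-nt variable regions. Incubation lasted 1 h. Binding z-scores were computed against the random background probes from regression-normalized fluorescence.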

[2] = system: RARg:RXRa (NR concentration 270 nM, RXRa partner concentration 90 nM)
Summary of the method: as §1

[3] = system: RARg homodimer (NR concentration 270 nM)
Summary of the method: as §1

[4] = system: RXRa DBDmut IVT, anti-RXR (DBD mutation: RXRa K156A/R161A, NR concentration 90 nM)
Summary of the method: as §1

[5] = system: RXRa homodimer (NR concentration 180 nM)
Summary of the method: as §1

[6] = system: THRa:RXRa (NR concentration 90 nM, RXRa partner concentration 90 nM)
Summary of the method: as §1

[7] = system: THRa homodimer (NR concentration 90 nM)
Summary of the method: as §1

[8] = system: VDR homodimer (NR concentration 270 nM)
Summary of the method: as §1

Sequence	PBM binding z-score [1]	PBM binding z-score [2]	PBM binding z-score [3]	PBM binding z-score [4]	PBM binding z-score [5]	PBM binding z-score [6]	PBM binding z-score [7]	PBM binding z-score [8]
TCTCGGAGGACACGAAAGGTCACAGCTCGACATC	4.92	6.11	6.17	1.44	6.3	4.29	2.38	2.48
TTACCTAGGTGAGCTGAGGTCGTTGATCCAACTC	1.32	0.757	0.325	0.055	1.01	4.18	2.11	1.73
GCTTGTAGATCAAGTTTAAGAAAGACTAAGCTAA	-0.242	-0.195	-0.0872	0.649	-0.236	-0.0932	-0.618	0.27
GCAGACAGGTGAAACGCAGGTAAATCAGGGTGGC	0.00843	0.816	-0.0582	-0.477	0.544	1.23	-0.537	-0.336
TCAGACAGGTGAAGGTAACTTAGGTACGCAGTCG	0.872	0.797	0.756	1.19	1.14	1.86	0.691	0.508
GCATATCGGTAATACAAGGTGAAAGTCCGATTGT	0.774	0.308	0.268	0.112	0.446	3.07	0.911	-0.28
CCGACTGGGGCATAAGGTTACTATAAGCCAGCCC	1.38	1.37	0.813	-0.277	1.04	1.59	0.819	0.0174
GCATATAGGTAATACAAGGTGAACGTCCGATTGT	0.986	0.615	0.716	0.418	0.745	4.18	1.38	0.386
CGAGCTAGGTCATTGACAGGACAGTGAATAGTAA	2.77	4.67	4.49	2.43	2.37	2.7	0.527	1.23
AGAACGAGGGCACGCAGAGTTGATAGCAGAGTAG	1.68	2.85	2.58	2.14	1.73	1.94	0.33	1.86
CGTCCAACGTCAAAGGTCAGTGAAGAGATGACGG	4.22	4.66	5.08	0.458	5.09	2.5	0.106	0.685
TTCCCAAGGTGAAGGTCGTTGATCCCTCTGTAGA	1.87	1.35	1.04	-0.0232	1.74	2.52	1.11	0.952
ATCGAAAGGTCGTGGTGAGTATAGAGAAAGGGAA	2.85	4.45	3.8	1.52	4.79	2.82	0.58	1.23
TCTATTAGTTGATTAGTGCAACCGAAACAGCGGA	0.0135	0.467	0.362	0.964	0.333	0.158	0.00829	0.654
TCGAGTAGGTTACCAATTGGGCATTCAGCTTTCT	-0.00589	0.186	-0.124	0.484	0.205	-0.0916	-0.446	-0.653
CCTGTTAGGTCAATGGTCAGCTAAAGCAGCTCGC	3.5	4.07	4.93	2.35	2.63	3.16	2.18	0.926
GGTTGTAGATCAAGGTTAAGAAAGACTAAGCTAA	0.97	0.695	0.809	0.0764	0.901	1.53	0.54	0.584
CCTACTGGTCCATCAGGTCATTGATATCAACGTT	2.5	1.6	1.47	1.04	1.28	3.41	3.29	2.02
CCTACTGGGCCAAGGGCATTGATCAGTCAAAGCA	0.581	0.0127	0.289	-1.17	-0.4	0.178	-0.634	-0.245

Sequence	PBM binding z-score [1]	PBM binding z-score [2]	PBM binding z-score [3]	PBM binding z-score [4]	PBM binding z-score [5]	PBM binding z-score [6]	PBM binding z-score [7]	PBM binding z-score [8]
ACTAGCAGGCAAAGTTTGGGTCACTCAAACAAAG	1.61	0.87	0.559	-0.386	0.711	2.14	0.949	0.233
TCATATAGGTATTACAGGTGAAAGTCGGCATCTA	0.804	0.652	0.438	1.81	1.35	0.854	0.684	0.524
GCCTATAGGTAATACAAGGTGAAAGTCCGATTGT	0.782	0.406	0.334	0.0892	0.582	4.25	1.06	-0.376
CAAACTAGGTCAAGGTCAAAGTTGGTTTGTGCCA	5.15	6.1	6.67	3.1	6.01	4.39	3.85	4.14
ACTCGGAGGACAAAGGTCAGATCTACGCCAGTGA	4.47	5.88	5.52	1.38	4.78	3.36	0.695	1.27
CGAACTGGGTCATCCAGGACAGTGAATACATTGA	2.71	3.55	3.7	1.35	2.99	3.48	1.25	1.8
CGAATTAGGTCATTGACAGGACAGTGAATAGTAA	2.68	4.6	4.22	2.69	2.53	3.33	1.54	1.22
TGAATGAGGTTATAGATCAGGGAACGTGGCGTCG	0.339	1.36	1.02	0.491	2	2.05	0.416	0.618
ATATTTAGGTTACATCCGGGTCATTCAGGCTATG	3.1	3.51	2.31	1.39	3.32	4.1	3.84	3.54
CCTACTGGGCCAAGGTCATTCATCAGTCAAAGCA	3.52	3.84	3.48	1.7	3.42	3.44	2.53	3.56
CGTCCAAGGTCAGCAGGTCAGTGACAGCGACGTG	5.12	6.43	7.03	2.63	5.26	3.87	2.43	2.08
CAGCCTAGGTCAGGGGCAGTATAGGAGGAACGTT	2.99	3.27	4.18	-0.191	1.91	2.37	0.948	0.103
CTTCCAAGGTCAGAGAGGTCAGTGAATGCCGAGT	5.27	6.1	7.29	2.97	5.22	4.3	2.74	5.58
TCTAGTTGATCAAAGGTCACACACTCGAAATGCG	4.89	6.54	5.95	2.21	7.03	4.22	2.08	2.79
TCATATAGGTAATACAGGCGAAAGTCGGCATCTA	-0.403	0.375	0.171	1.23	0.623	-0.0703	-0.232	-0.187
CTCGAAAGGTCGGTGGAGGTGAGTATACGGATAA	2.57	2.73	2.83	0.607	2.32	4.27	0.235	0.546
GTACCAAGGTGAATACGTCGTTGATGAGTAGGCG	0.139	0.764	0.692	-0.417	0.56	1.19	0.199	-0.342
CAAACTAGGTCACCGGAAGGTCAAAGTCCGCATG	5.88	8.43	7.82	2.05	6.69	4.6	2.95	3.43
ATCTCTAGGTAAGACTCACTTCAGTGAAGAACGC	-0.0357	-0.204	0.301	0.173	-0.184	0.282	0.429	-0.111

Sequence	PBM binding z-score [1]	PBM binding z-score [2]	PBM binding z-score [3]	PBM binding z-score [4]	PBM binding z-score [5]	PBM binding z-score [6]	PBM binding z-score [7]	PBM binding z-score [8]
ATCGAAAGGTCGACGAGGTAAGTATACACCGTTT	2.39	3.89	3.66	1.2	4.03	3.14	0.239	0.679
GCTAGTAGGCCATTTGGGTCACTCAATGACGGGC	2.03	0.972	1.33	0.0324	0.766	1.75	0.382	0.26
TTACCAAGGTGAGGTGAGGTCGTTGATCCAACTC	2.09	1.42	1.41	0.267	1.86	4.41	2.84	2.28
ATCTCTAGGTAAAGATAGTTCAGTGGATGCAAAT	0.847	0.4	0.785	-0.122	0.17	0.667	0.0913	0.205
ACGGACAGGTGAGTGAAGGTAACTCAGCTGGACG	0.226	0.31	0.674	-0.495	0.344	1.69	-0.483	-0.502
GCTGCTAGGTCAGGTTGGTCAGCTCACGGGTACG	2.66	2.78	3.52	0.658	1.28	1.84	0.901	0.536
TCTATTAGTGGAAGGGCAACCGACGAGTCCGTTT	1.21	0.443	0.673	1.28	0.619	0.13	0.0131	1.3
ATTACAGGGTCATCGTAGGCCAGAGTACGCACAG	3.91	5.86	5.41	3.6	6.79	4.86	1.78	3.83
TGAATGCGGTTATAAGATCAGGGAACGTTGCAAA	-0.46	0.175	0.239	-0.906	-0.0523	-0.183	-0.559	-0.171
TAGCCTACGTCATTCAGGGGCCAGTATAGAAAGC	0.534	0.54	0.097	-0.122	0.286	0.215	-0.39	-0.343
GCTATTAGTTGAAAGGGCAACCGAATGATTCTCG	2.09	1.26	1.37	0.972	1.21	0.664	-0.209	0.624
CCTACTGGGCCAAAAAGGTCATTGGTGCCGATAA	4.58	4.6	4.13	0.562	4.92	3.13	0.738	2.89
CGAACTAGGTCAAGGACAGTGGATCTCCGCACGC	3.1	3.74	4.5	1.34	2.41	3.05	2	0.315
ACTAGCAGGCCAAGTTTGGGTCACTCTAACAAAG	2.06	2.24	1.6	-0.0163	0.429	2.39	1.06	0.209
CCTGCTAGGTCAATGGCCAGCTAAAGCAGCTCGC	2.64	3.43	3.65	1.05	1.79	1.98	0.178	-0.525
TCTAGTTGGTCAGGGAGGTCACACACGACGGGTA	4.42	4.31	3.88	1.08	4.14	3.63	2.88	3.18
CCTATTAGTTGACCATAAGGGCATCCGAAGCTCG	1.78	1.12	1.02	0.721	0.568	1.89	1.35	1.26
TCATATAGGTAAATGCTAGATGAAAGTCCGATCT	-0.248	0.314	0.454	1.15	0.617	-0.0472	-0.457	0.317

— the supplement of paper PMC6555819
